Source: article PMC7862700, “An all-to-all approach to the identification of sequence-specific readers for epigenetic DNA modifications on cytosine”

Legend:
Assay in all cases: DAPPL (digital affinity profiling via proximity ligation, sequencing); 10 mM Tris-HCl pH 7.5, 50 mM NaCl, 1 mM DTT, 4% glycerol, room temperature, 30 min; GST-TFs on glutathione beads, 16-mer random dsDNA library, 0.1% formaldehyde crosslink after washing; high values mean tight binding
Conditions in all cases: protein: recombinant; tags: N-terminal GST; dsDNA, one strand shown
FLI1 = molecular target: T1, FLI1 (Homo sapiens, UniProt Q01543 1-452)
T1 sequence: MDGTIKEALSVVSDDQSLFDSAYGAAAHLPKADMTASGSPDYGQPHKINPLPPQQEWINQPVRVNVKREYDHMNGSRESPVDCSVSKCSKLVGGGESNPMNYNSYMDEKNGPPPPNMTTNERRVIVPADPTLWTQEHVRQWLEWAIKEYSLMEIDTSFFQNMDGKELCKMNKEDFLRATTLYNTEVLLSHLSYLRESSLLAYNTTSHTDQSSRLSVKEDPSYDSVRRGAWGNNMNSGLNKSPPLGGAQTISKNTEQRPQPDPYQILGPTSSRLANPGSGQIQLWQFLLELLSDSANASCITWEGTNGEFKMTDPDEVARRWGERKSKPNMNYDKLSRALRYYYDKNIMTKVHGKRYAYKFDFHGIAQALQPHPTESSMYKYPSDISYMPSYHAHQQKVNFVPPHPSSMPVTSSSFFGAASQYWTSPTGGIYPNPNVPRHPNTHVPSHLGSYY
How it was run: (§1)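 Pools were built from human transcription factors expressed in yeast as GST fusions, captured on glutathione beads and DNA-barcoded, along with a tag-only sample. Incubation with 200 nmole of a 16-mer random double-stranded DNA library lasted 30 min at room temperature in Tris/NaCl/DTT/glycerol buffer, and was followed by washing, 0.1% formaldehyde crosslinking, proximity ligation, PCR amplification and Illumina NextSeq500 sequencing. Binding signal is the quotient of each hexamer's read frequency for a factor and its frequency for the tag-only sample.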

ELK1 = molecular target: T2, ELK1 (Homo sapiens, UniProt P19419 1-428)
T2 sequence: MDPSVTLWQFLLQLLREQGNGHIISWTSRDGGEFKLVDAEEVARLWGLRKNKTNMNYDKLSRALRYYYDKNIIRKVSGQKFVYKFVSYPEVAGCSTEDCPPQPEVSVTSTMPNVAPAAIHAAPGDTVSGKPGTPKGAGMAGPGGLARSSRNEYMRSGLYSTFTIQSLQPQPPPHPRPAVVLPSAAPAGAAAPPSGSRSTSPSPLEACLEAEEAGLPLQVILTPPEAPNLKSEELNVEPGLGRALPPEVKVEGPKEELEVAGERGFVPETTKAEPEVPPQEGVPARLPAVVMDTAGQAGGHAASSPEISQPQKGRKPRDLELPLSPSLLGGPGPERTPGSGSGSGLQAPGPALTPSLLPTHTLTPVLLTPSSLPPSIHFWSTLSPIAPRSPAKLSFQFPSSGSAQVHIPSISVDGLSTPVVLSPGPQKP
How it was run: as §1

GABPA = molecular target: T3, GABPA (Homo sapiens, UniProt Q06546 1-454)
T3 sequence: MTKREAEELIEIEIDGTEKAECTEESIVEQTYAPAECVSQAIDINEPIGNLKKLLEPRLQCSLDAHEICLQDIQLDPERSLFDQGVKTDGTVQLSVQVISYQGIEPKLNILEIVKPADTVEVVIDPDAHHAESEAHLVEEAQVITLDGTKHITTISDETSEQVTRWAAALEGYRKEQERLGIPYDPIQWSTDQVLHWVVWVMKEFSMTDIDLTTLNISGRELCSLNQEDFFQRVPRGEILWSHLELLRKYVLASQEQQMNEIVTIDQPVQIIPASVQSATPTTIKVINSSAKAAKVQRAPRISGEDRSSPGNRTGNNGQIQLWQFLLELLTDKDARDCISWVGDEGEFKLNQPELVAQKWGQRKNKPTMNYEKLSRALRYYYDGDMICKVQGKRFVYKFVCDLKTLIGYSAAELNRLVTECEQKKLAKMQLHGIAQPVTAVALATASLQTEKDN
How it was run: as §1

ERG = molecular target: T4, ERG (Homo sapiens, UniProt P11308 1-479)
T4 sequence: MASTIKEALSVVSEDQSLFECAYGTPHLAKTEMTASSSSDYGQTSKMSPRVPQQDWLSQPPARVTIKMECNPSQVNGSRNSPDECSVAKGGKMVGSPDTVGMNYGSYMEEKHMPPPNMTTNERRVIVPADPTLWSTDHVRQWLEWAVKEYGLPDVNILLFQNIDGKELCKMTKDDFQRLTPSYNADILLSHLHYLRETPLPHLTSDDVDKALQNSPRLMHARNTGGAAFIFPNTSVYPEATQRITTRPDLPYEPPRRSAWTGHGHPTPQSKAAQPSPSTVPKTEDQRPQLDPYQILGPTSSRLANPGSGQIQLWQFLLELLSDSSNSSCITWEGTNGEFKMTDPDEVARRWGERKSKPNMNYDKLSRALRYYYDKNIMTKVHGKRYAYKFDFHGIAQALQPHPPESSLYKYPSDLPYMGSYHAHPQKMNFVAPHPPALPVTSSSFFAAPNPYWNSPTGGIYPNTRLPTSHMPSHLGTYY
How it was run: as §1

ELF1 = ELF1 (Homo sapiens, UniProt P32519 1-619)
How it was run: as §1

EHF = molecular target: T5, EHF (Homo sapiens, UniProt Q9NZC4 1-300)
T5 sequence: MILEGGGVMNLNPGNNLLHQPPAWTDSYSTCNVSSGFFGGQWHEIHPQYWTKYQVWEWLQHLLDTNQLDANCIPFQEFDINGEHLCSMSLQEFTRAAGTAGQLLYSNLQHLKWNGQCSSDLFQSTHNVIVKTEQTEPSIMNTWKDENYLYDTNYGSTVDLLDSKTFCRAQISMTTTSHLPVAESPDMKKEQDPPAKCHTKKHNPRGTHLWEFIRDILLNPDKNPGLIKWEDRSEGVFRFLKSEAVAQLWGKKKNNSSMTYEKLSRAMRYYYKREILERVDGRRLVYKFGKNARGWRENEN
How it was run: as §1

SPI1 = SPI1 (Homo sapiens, UniProt P17947 1-270)
How it was run: as §1

SPIB = SPIB (Homo sapiens, UniProt Q01892 1-262)
How it was run: as §1

ELK3 = molecular target: T6, ELK3 (Homo sapiens, UniProt P41970 1-407)
T6 sequence: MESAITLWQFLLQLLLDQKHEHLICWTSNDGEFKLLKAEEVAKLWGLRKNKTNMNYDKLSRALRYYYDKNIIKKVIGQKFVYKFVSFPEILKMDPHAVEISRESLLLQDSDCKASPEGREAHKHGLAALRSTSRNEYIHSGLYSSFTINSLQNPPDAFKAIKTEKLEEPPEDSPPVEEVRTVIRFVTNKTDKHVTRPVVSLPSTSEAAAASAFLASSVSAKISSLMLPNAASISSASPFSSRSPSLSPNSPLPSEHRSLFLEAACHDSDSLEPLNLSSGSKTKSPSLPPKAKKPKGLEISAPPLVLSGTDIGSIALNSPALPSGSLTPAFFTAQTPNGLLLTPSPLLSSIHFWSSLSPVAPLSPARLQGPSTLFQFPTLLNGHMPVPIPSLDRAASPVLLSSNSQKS
How it was run: as §1

Chain of ELF1 (P32519 whole entry): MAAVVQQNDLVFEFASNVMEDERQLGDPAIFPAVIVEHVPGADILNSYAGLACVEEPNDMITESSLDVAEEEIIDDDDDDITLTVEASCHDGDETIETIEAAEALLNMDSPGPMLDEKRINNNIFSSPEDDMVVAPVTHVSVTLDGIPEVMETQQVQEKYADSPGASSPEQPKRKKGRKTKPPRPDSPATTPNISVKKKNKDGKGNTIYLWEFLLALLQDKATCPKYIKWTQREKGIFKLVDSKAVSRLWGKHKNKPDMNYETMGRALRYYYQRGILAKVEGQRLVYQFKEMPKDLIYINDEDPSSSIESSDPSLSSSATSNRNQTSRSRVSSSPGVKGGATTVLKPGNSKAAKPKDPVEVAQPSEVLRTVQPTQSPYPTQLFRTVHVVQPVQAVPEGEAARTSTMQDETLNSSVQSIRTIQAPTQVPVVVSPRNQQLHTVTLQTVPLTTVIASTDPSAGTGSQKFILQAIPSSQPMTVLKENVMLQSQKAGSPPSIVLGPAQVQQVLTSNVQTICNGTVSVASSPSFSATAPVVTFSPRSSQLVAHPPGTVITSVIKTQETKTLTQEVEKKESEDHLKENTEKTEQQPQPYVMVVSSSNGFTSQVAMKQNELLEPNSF
Chain of SPIB (Q01892 whole entry): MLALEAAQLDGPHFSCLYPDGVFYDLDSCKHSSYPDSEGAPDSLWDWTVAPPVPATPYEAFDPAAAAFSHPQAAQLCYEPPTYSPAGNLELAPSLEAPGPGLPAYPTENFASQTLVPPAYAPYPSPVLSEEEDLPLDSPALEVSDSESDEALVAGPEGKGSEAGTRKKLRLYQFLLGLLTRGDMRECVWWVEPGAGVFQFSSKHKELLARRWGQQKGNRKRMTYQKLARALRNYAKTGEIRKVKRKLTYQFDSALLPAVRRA

| Sequence | binding signal (FLI1) | binding signal (ELK1) | binding signal (GABPA) | binding signal (ERG) | binding signal (ELF1) | binding signal (EHF) | binding signal (SPI1) | binding signal (SPIB) | binding signal (ELK3) |
| --- | --- | --- | --- | --- | --- | --- | --- | --- | --- |
| TAACTC | 1.3 fold enrichment (6-mer frequency, TF over GST control) | 1.22 fold enrichment (6-mer frequency, TF over GST control) | 1.23 fold enrichment (6-mer frequency, TF over GST control) | 1.11 fold enrichment (6-mer frequency, TF over GST control) | 1.29 fold enrichment (6-mer frequency, TF over GST control) | 1.16 fold enrichment (6-mer frequency, TF over GST control) | 1.18 fold enrichment (6-mer frequency, TF over GST control) | 1.21 fold enrichment (6-mer frequency, TF over GST control) | 1.18 fold enrichment (6-mer frequency, TF over GST control) |
| TAAATA | 1.23 fold enrichment (6-mer frequency, TF over GST control) | 1.18 fold enrichment (6-mer frequency, TF over GST control) | 1.21 fold enrichment (6-mer frequency, TF over GST control) | 1.2 fold enrichment (6-mer frequency, TF over GST control) | 1.21 fold enrichment (6-mer frequency, TF over GST control) | 1.23 fold enrichment (6-mer frequency, TF over GST control) | 1.29 fold enrichment (6-mer frequency, TF over GST control) | 1.35 fold enrichment (6-mer frequency, TF over GST control) | 1.33 fold enrichment (6-mer frequency, TF over GST control) |
| ACACAT | 1.34 fold enrichment (6-mer frequency, TF over GST control) | 1.25 fold enrichment (6-mer frequency, TF over GST control) | 1.17 fold enrichment (6-mer frequency, TF over GST control) | 1.31 fold enrichment (6-mer frequency, TF over GST control) | 1.25 fold enrichment (6-mer frequency, TF over GST control) | 1.35 fold enrichment (6-mer frequency, TF over GST control) | 1.21 fold enrichment (6-mer frequency, TF over GST control) | 1.21 fold enrichment (6-mer frequency, TF over GST control) | 1.32 fold enrichment (6-mer frequency, TF over GST control) |
| ACTAAG | 1.04 fold enrichment (6-mer frequency, TF over GST control) | 1.08 fold enrichment (6-mer frequency, TF over GST control) | 1.11 fold enrichment (6-mer frequency, TF over GST control) | 1.02 fold enrichment (6-mer frequency, TF over GST control) | 1.04 fold enrichment (6-mer frequency, TF over GST control) | 1.15 fold enrichment (6-mer frequency, TF over GST control) | 1.12 fold enrichment (6-mer frequency, TF over GST control) | 1.14 fold enrichment (6-mer frequency, TF over GST control) | 1.07 fold enrichment (6-mer frequency, TF over GST control) |
| TAGAAA | 1.1 fold enrichment (6-mer frequency, TF over GST control) | 1.03 fold enrichment (6-mer frequency, TF over GST control) | 1.02 fold enrichment (6-mer frequency, TF over GST control) | 1.04 fold enrichment (6-mer frequency, TF over GST control) | 1.09 fold enrichment (6-mer frequency, TF over GST control) | 1.07 fold enrichment (6-mer frequency, TF over GST control) | 1.11 fold enrichment (6-mer frequency, TF over GST control) | 1.11 fold enrichment (6-mer frequency, TF over GST control) | 1.09 fold enrichment (6-mer frequency, TF over GST control) |
| GGCACT | 1.24 fold enrichment (6-mer frequency, TF over GST control) | 1.21 fold enrichment (6-mer frequency, TF over GST control) | 1.28 fold enrichment (6-mer frequency, TF over GST control) | 1.22 fold enrichment (6-mer frequency, TF over GST control) | 1.22 fold enrichment (6-mer frequency, TF over GST control) | 1.33 fold enrichment (6-mer frequency, TF over GST control) | 1.35 fold enrichment (6-mer frequency, TF over GST control) | 1.35 fold enrichment (6-mer frequency, TF over GST control) | 1.27 fold enrichment (6-mer frequency, TF over GST control) |
| AATATT | 1.39 fold enrichment (6-mer frequency, TF over GST control) | 1.29 fold enrichment (6-mer frequency, TF over GST control) | 1.29 fold enrichment (6-mer frequency, TF over GST control) | 1.18 fold enrichment (6-mer frequency, TF over GST control) | 1.36 fold enrichment (6-mer frequency, TF over GST control) | 1.32 fold enrichment (6-mer frequency, TF over GST control) | 1.23 fold enrichment (6-mer frequency, TF over GST control) | 1.34 fold enrichment (6-mer frequency, TF over GST control) | 1.42 fold enrichment (6-mer frequency, TF over GST control) |
